Source: PubChem BioAssay AID2013 (Sanford-Burnham Center for Chemical Genomics, 2009)
Where “and” joins values, the source holds several entries; their conditions need not be identical. Identical values can stand only once. Screen size: about 290,000 compounds; about 370 (0.13%) were called active.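 How the source made its calls: active means spots per cell inhibited over 60%, with over 100 cells counted and total cytoplasm intensity under 500,000; inconclusive means wells with under 100 cells, flagged as likely toxic; inactive means the rest.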 For the sample, actives were picked, then their nearest neighbours and some compounds at random. Entries with a potency or affinity are not part of this list.

The compounds below were run against G-protein coupled receptor 55 (Homo sapiens) (UniProt Q9Y2T6) (assay: inhibition of LPI-stimulated GPR55 beta-arrestin translocation – imaging, U2OS, beta-arrestin-GFP, LPI agonist, primary screen (AID 2013;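 further: U2OS cells stably carrying GPR55 and arrestin-GFP stimulated by 5 µM LPI near EC80; imaged beta-arrestin-GFP aggregate spots per cell after agonist stimulation; plate controls were LPI-stimulated DMSO wells for no effect and DMSO wells without LPI for full effect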)). Conditions: LPI antagonism, at 10 µM, stronger effect = higher value.
G-protein coupled receptor 55 (Homo sapiens), sequence (Q9Y2T6 whole entry, looked up): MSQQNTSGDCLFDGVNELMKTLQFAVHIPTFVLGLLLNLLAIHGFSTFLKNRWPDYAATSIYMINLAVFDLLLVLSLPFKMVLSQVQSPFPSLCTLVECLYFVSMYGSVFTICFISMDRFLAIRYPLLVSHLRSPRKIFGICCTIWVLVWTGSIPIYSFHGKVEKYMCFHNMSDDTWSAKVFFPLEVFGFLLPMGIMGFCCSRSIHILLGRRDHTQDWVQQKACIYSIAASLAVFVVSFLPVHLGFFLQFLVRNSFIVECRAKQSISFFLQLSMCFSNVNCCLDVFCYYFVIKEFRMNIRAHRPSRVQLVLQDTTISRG

| Compound | inhibition |
| --- | --- |
| Cc1nnc(SCC2=C(C(=O)O)N3C(=O)C(NC(=O)C(C)n4nc(C(F)(F)F)cc4C)C3SC2)s1 (stereo not drawn) | 0.4% (inactive) |
| OC(CNCCc1ccc(C(F)(F)F)cc1)COc1ccc2ccccc2c1 (stereo not drawn) | 30.5% (inactive) |
| CC(NCC(O)COCc1ccc(Cl)cc1)c1ccccc1 (stereo not drawn) | 0.4% (inactive) |
| CCOC(=O)c1ccc(NC(=S)N2CCC(O)CC2)cc1 | 1% (inactive) |
| Oc1ccc(-c2c(-c3ccsc3)sc3ccccc23)cc1 | 6.5% (inactive) |
| CN(C)S(=O)(=O)N1CCN(C(=O)c2cccc(Br)c2)CC1 | 1.7% (inactive) |
| CC1(c2cc([N+](=O)[O-])cc([N+](=O)[O-])c2)CC(C)(C)N(C(=O)c2ccccc2)c2ccccc21 (stereo not drawn) | -0.2% (inactive) |
| O=[N+]([O-])c1ccc(N/N=C2\CC3CC=CC23)cc1 (stereo not drawn) | -7.7% (inactive) |
| Cc1ccc(-c2csc(N(CCCN3CCOCC3)C(=O)c3ccco3)n2)cc1 | 21.7% (inactive) |
| CC(=O)/C=C1\N(C)c2ccc(C)cc2C1(C)C | 9.7% (inactive) |
| Cc1[nH]c2ccccc2c1C(=O)C(=O)N1CCN(C)CC1 | 8.2% (inactive) |
| Cc1ccc2nc(N(CCCN(C)C)C(=O)CCc3ccccc3)sc2c1 | 29.6% (inactive) |
| CCn1c(SCC(N)=O)nc2c1c(=O)n(C)c(=O)n2C | -11% (inactive) |
| CC(C)(C)c1ccc(CN2C3=NCCCN3c3ccccc32)cc1 | 29.1% (inactive) |
| O=c1[nH]c2ccccc2nc1-c1c[nH]c2ccccc12 | 12.2% (inactive) |
| C=C(C)CSc1nc2ncc(Cl)cc2[nH]1 | 17.6% (inactive) |
| O=S(=O)(Nc1ccc(Cc2ccncc2)cc1)c1ccc(Br)cc1 | 2.9% (inactive) |
| C=CS(=O)(=O)c1ccc(Oc2ccc(S(=O)(=O)C=C)cc2)cc1 | 70.4% (active) |
| N=c1n(Cc2ccccc2)c2ccccc2n1CC(O)COc1ccccc1 (stereo not drawn) | 50.2% (inactive) |
| Cn1c(N)c(C(=O)COC(=O)CCC2CCCCC2)c(=O)n(C)c1=O | 8.4% (inactive) |
| CC(C)N1CCC(N2CCN(Cc3ccc(-c4ccc(Cl)cc4)o3)CC2CCO)CC1 (stereo not drawn) | 0.6% (inactive) |
| CCCNC(=O)C(Sc1ccccc1)c1ccccc1 (stereo not drawn) | 8.1% (inactive) |
| Cc1c([C@H]2[C@@H](CC#N)C2(C)C)c2ccccc2n1C | -0.3% (inactive) |
| C=CCn1c(SCC(=O)NC(=O)c2cccn2C)nc2ccccc2c1=O | 4.4% (inactive) |

| Compound | inhibition |
| --- | --- |
| CCOC(=O)c1sc2nc(N3CCOCC3)c3c(c2c1N)CC(C)(C)N(C)C3 | -4.1% (inactive) |
| CC(=O)N/C(=N/c1nc(C)cc(C)n1)Nc1ccc(NC(C)=O)cc1 | -4.3% (inactive) |
| CCCNC(=O)c1ccc(C2SCC(=O)N2Cc2ccccc2)cc1 (stereo not drawn) | 0% (inactive) |
| COc1cc(C(=O)NNC(=O)NC2CCCCC2)cc(OC)c1OC | 8.5% (inactive) |
| CCOC(=O)c1c(CSc2nc(C)cc(C)c2C#N)n(C)c2cc(Br)c(OC(C)=O)cc12 | 1.8% (inactive) |
| CC(C)CNC(=O)CC(c1ccccc1)c1ccccc1 | -4.4% (inactive) |
| Cc1ccccc1N=Nc1c(C)[nH]n(C(N)=S)c1=O | 93.2% (active) |
| COc1ccc(C(=O)NC(C)Cc2cnccn2)cc1OC1CCN(C(C)C)CC1 (stereo not drawn) | 18.7% (inactive) |
| C=CCN1C(=O)N/C(=C/c2ccc(C)o2)C1=O | 6.7% (inactive) |
| COc1ccc(-c2csc(Nc3ccc(S(N)(=O)=O)cc3)n2)cc1 | 4.6% (inactive) |
| Cc1ccc(C(C)C)c(OCC(O)CN2CCc3ccccc3C2)c1 (stereo not drawn) | 2.1% (inactive) |
| CSc1ncc(Cl)c(C(=O)Nc2ccc(S(=O)(=O)N3CCOCC3)cc2)n1 | 29.9% (inactive) |
| Cc1ccc(CC(=O)N2CCN(c3ccccn3)CC2)cc1 | 1.5% (inactive) |
| Cc1cccn2c(=O)c3cc(C(=O)NCc4ccco4)c(=N)n(C4CCCCC4)c3nc12 | 50% (inactive) |
| O=C(c1ccc(O)cc1)c1ccc(C(=O)c2ccc(O)cc2)cc1 | 9.7% (inactive) and -6% (inactive) |
| CCOc1ccc(-n2nc3c(=O)[nH]nc(C)c3c2C)cc1 | 7.8% (inactive) |
| CCOCCOC(=O)C1=C(C)NC(=O)NC1c1cc2c(cc1Br)OCO2 (stereo not drawn) | 5.8% (inactive) |
| Cc1ccc(-c2ccnc3cc(C)nn23)cc1 | 13.3% (inactive) |
| COC(=O)CSc1nc(NCC(C)C)nc(N2CCOCC2)n1 | -2.9% (inactive) |
| COc1ccc(Cl)cc1C(=O)NCCN(C)C | -0.9% (inactive) |
| O=C(NC(=S)NCCC1=CCCCC1)c1ccc(Br)o1 | 4.9% (inactive) |
| N=c1c2c(-c3ccccc3)c(-c3ccccc3)n(Cc3ccco3)c2ncn1Cc1ccco1 | 29.6% (inactive) |
| Cn1c(CSCc2ccccc2Cl)n[nH]c1=S | -17.8% (inactive) |
| C=CCNC(=O)c1ccc([N+](=O)[O-])c(Cl)c1 | -0.3% (inactive) |

| Compound | inhibition |
| --- | --- |
| O=C(OCn1ncc(Cl)c(Cl)c1=O)c1ccc(F)cc1 | 1.3% (inactive) |
| CCCc1nc2c(=O)n(C)c(=O)nc-2n(C)n1 | -5.2% (inactive) |
| CC1NC(=S)N(C2CCCCC2)C1=O (stereo not drawn) | 2.5% (inactive) |
| CC(NC(=O)CCc1nnc(CCCc2ccccc2)o1)c1ccccc1 (stereo not drawn) | -2.7% (inactive) |
| N#Cc1cccc(NC(=O)COC(=O)c2ccc3c(=O)n4c(nc3c2)CCC4)c1 | 3% (inactive) |
| Cc1cc(F)ccc1NC(=O)C1CCN(S(=O)(=O)c2ccc3c(c2)CCCC(=O)N3)CC1 | 8.1% (inactive) |
| Cc1nc2ccc(S(=O)(=O)N3CCCCC3)cc2s1 | -5.9% (inactive) |
| Cc1cc(NC(=O)NC2CCCN2S(=O)(=O)c2ccc(Cl)cc2)no1 (stereo not drawn) | 8.3% (inactive) |
| CC(C)(C)c1nn(-c2ccccc2)c2[nH]c(=O)c(CNCc3ccco3)cc12 | 39.5% (inactive) |
| CC(C(=O)NCc1cccs1)N1C(=O)c2ccccc2C1=O (stereo not drawn) | 17.5% (inactive) |
| O=C(CC12CC3CC(CC(C3)C1)C2)NC(Cc1ccccc1)C(=O)O (stereo not drawn) | 10.7% (inactive) |
| N=c1c2c(ncn1CCCO)Oc1cc(O)ccc1C2c1ccccc1 (stereo not drawn) | 33.6% (inactive) |
| Cc1ccc(NC(=O)C(OC(=O)c2ccccc2Cl)c2ccccc2)cc1Cl (stereo not drawn) | 13.2% (inactive) |
| CCOC(=O)C1=C(O)C(=O)N(c2ccccc2)C1c1cccc([N+](=O)[O-])c1 (stereo not drawn) | -3.6% (inactive) |
| Cc1nnc(-c2cccc(Br)c2)c2cn(-c3ccccc3Cl)nc12 | 7.4% (inactive) |
| Cc1ccc(N(CC(=O)NCCc2ccc(F)cc2)S(=O)(=O)c2ccc(Cl)c([N+](=O)[O-])c2)c(C)c1 | 65.4% (active) |
| COc1cc(C2=NOC(C(=O)Nc3cc(C)on3)C2)cc(OC)c1OC (stereo not drawn) | 0.6% (inactive) |
| COC(=O)C1=C(C)N(Cc2ccccc2)C(=O)N[C@H]1c1cccc(C(F)(F)F)c1 | 6.8% (inactive) |
| O=C(c1cccc(C(F)(F)F)c1)N1CCN(S(=O)(=O)c2ccc(Cl)s2)CC1 | 9.8% (inactive) |
| Cc1nc([N+](=O)[O-])cn1CC(=O)Nc1ccc(F)c(Cl)c1 | 1.9% (inactive) |
| N#CCSc1ccsc1C(=O)Nc1ccc(F)cc1 | 2.6% (inactive) |
| COc1ccc(CNC(=O)CCc2c(C)nc3cc(-c4ccccc4OC)nn3c2C)cc1 | 12.4% (inactive) |
| CCOC(=O)c1c(NC(=O)c2ccc(Cl)s2)sc(C)c1C | 1.6% (inactive) |
| Cc1ccc2c(c1)C1(C(=O)N2C)N2CC3(C)CN1CC(C)(C2)C3=O (stereo not drawn) | -15.5% (inactive) |

| Compound | inhibition |
| --- | --- |
| COc1ccc[nH]c1=O | 0.4% (inactive) |
| Clc1cccc(-c2cc3nc4c(c(N5CCOCC5)n3n2)CCCC4)c1 | -8.9% (inactive) |
| CCC(C)NC(=O)C(Sc1ccccc1)c1ccccc1 (stereo not drawn) | -0.3% (inactive) |
| COC(=O)C1=C(C)N(Cc2ccccc2)C(=O)N[C@H]1c1ccccc1 | 58% (inactive) |
| Clc1ccc(-c2nnnn2-c2ccc(Cl)cc2)cc1 | 7.1% (inactive) |
| CCc1nnc(NC(=O)c2ccc3c(c2)C(=O)N(CC(C)C)C3=O)s1 | 3.7% (inactive) |
| O=C(COC(=O)CCC(=O)c1cccs1)NC(=O)c1ccc(OC(F)F)cc1 | 6.3% (inactive) |
| CC(=O)Nc1ccc(S(=O)(=O)NCC(=O)OCC(=O)N2CCc3ccccc32)cc1 | -1.9% (inactive) |
| CCc1ccc(CN2CCC(n3nccc3NC(=O)c3ccccc3)CC2)o1 | -3.9% (inactive) |
| Cn1c(=O)c2ccccc2n2c(CCl)nnc12 | 5.8% (inactive) |
| FC(F)(F)COc1ccc(-n2ccnc2)nn1 | -3.5% (inactive) |
| CCOC(=O)c1cc2c(=O)n3ccccc3nc2n(Cc2ccccc2Cl)c1=N | 38.5% (inactive) |
| CC(C)=NNc1nc2c(c(=O)[nH]c(=O)n2C)n1CCc1ccccc1 | -4.6% (inactive) |
| CCN(CC(O)CON=C1c2ccccc2-c2ccccc21)S(=O)(=O)c1ccc(C)cc1 (stereo not drawn) | 89.1% (active) |
| O=[N+]([O-])CC(=Nc1ccc(F)cc1)N/N=C\c1oc(O)c2ccccc12 | 15.6% (inactive) |
| Cc1sc2nc(CSc3nc4ccccc4c(=O)n3CCCN3CCOCC3)[nH]c(=O)c2c1C | 89.7% (active) |
| CC(Sc1nnc(-c2ccc(OC(F)F)cc2)o1)C(=O)NCC1CCCO1 (stereo not drawn) | 17.5% (inactive) |
| CN(Cc1ccc(Cl)cc1Cl)C(=O)CNC(=O)c1ccco1 | 8.3% (inactive) |
| CC1=NN(c2ccccc2)C(=O)/C1=C/C=C/c1ccccc1 | 5.8% (inactive) |
| CN(/C(=N/S(=O)(=O)c1ccccc1)c1ccccc1)S(=O)(=O)c1ccccc1 | 5.7% (inactive) |
| CNC(=O)c1sccc1Oc1ccc(F)cc1[N+](=O)[O-] | 8.2% (inactive) |
